Screens as filed in PubChem.
nsP2pro inh: CHIKV nsP2 protease inhibition, primary qHTS | Q8JUX6 | FRET peptide cleavage, nsP2pro, fluorescence 1 h | Potency, µM (highest dose often 24.9 µM), hits mostly inhibitors | 31,000 compounds, 1.1% hits | AID 1964107; further: nearly all actives have a fitted effect of over 60% in size
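FRET cleavage of 2.5 uM peptide 2 by 150 nM CHIKV protease domain at pH 8.0 (Tris, Tween 20). Compounds at 7 concentrations (up to 25 uM) preincubated 15 min. Fluorescence read after 1 h at room temperature.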
nsP2 cell sec: cell-based CHIKV nsP2 protease inhibition, secondary. shares compounds with nsP2pro inh. cell-based CHIKV nsP2 protease reporter assay. Potency, µM (top dose mostly 51.1 µM), actives largely listed as inhibitors. 450 compounds, 10% hits. AID 1964100; further: nearly all actives have a fitted effect of over 70% in size
NSP2 full ctr: selectivity test for CHIKV nsP2 protease inhibitors: full-length NSP2. 410 compounds, 39% hits. Full-length CHIKV NSP2 protease enzymatic counterscreen. shares compounds with nsP2pro inh. AID 1964101. Potency, µM (doses to about 50.7 µM), most hits filed as inhibitors; further: nearly all actives have a fitted effect of over 65% in size
Furin counterscr: inhibits human furin in a CHIKV nsP2 protease selectivity counterscreen; shares compounds with nsP2pro inh; Potency, µM (highest dose often 50.6 µM), usual class: inhibitors; 410 compounds, 6% hits; Recombinant human furin enzymatic counterscreen, fluorogenic substrate; AID 1964102
nsP2 NS23 pep: blocks CHIKV nsP2 protease cleavage of endogenous NS2/3 peptide; Potency, µM (highest dose often 51 µM), actives largely listed as inhibitors; shares compounds with nsP2pro inh; 410 compounds, 34% hits; Purified CHIKV nsP2 protease, endogenous NS2/3 peptide cleavage; further: nearly all actives have a fitted effect of over 55% in size
Papain cs: selectivity counter-screen for CHIKV nsP2 protease inhibitors: papain; shares compounds with nsP2pro inh; purified papain protease activity, enzymatic inhibition; Potency, µM (titrated, usually from 51 µM), hits mostly inhibitors; 410 compounds, 5% hits; AID 1964104
Target sequence (P00784 whole entry, looked up): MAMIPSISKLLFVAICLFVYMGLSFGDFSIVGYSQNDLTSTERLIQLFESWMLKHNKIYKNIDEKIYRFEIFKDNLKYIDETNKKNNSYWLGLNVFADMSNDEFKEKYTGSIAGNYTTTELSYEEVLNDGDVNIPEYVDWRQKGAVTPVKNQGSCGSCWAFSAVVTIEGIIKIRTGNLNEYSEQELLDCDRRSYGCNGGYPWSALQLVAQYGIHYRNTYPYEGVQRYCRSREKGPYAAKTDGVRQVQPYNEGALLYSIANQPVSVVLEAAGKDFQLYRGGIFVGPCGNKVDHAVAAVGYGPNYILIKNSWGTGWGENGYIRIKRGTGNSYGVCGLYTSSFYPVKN
nsP2pro confirm: CHIKV nsP2 protease inhibition, confirmatory qHTS; shares compounds with nsP2pro inh; CHIKV nsP2 protease enzymatic activity, qHTS; Potency, µM (highest dose often 25.5 µM), most hits filed as inhibitors; 410 compounds, 43% hits; further: nearly all actives have a fitted effect of over 75% in size
HCV NS3 4A cs: HCV NS3/4A protease inhibition, counterscreen | 410 compounds, 20% hits | AID 1964106 | Potency, µM (highest dose often 50.9 µM), most hits filed as inhibitors | shares compounds with nsP2pro inh | HCV NS3/4A protease biochemical counterscreen; further: nearly all actives have a fitted effect of over 55% in size
Hits are given with their value; – = inactive; ? = inconclusive; ! = not active in a repeat; [ ] = dose if it differs, or a comment. This excerpt belongs to a sample that is enriched for hits. The call rests on the fitted dose curve.

SMILES	nsP2pro inh	others
CC(C)COc1ccc(-c2ccc(=O)n(CC(=O)NCCc3ccccc3)n2)cc1	–
O=S(=O)(Nc1cccc2ccccc12)c1ccc(NCc2cccc(Cl)c2O)cc1	–
Cc1ccc(S(=O)(=O)c2nc(S(=O)(=O)c3ccc(C)cc3)c(NC(C)C)s2)cc1	–
O=S(=O)(c1ccccc1)N1CCC(F)(c2nc(-c3ccncc3)no2)CC1	–
O=C1c2ccccc2NC(c2ccc(-c3cccs3)o2)N1O (stereo not drawn)	5.62µM	nsP2 cell sec=–;NSP2 full ctr=–;Furin counterscr=–;nsP2 NS23 pep=–;Papain cs=–;nsP2pro confirm=–;HCV NS3 4A cs=–
COc1ccc([N+](=O)[O-])c(S(=O)(=O)c2ccc(Cl)cc2)n1	6.3µM	nsP2 cell sec=2.1µM;NSP2 full ctr=23µM;Furin counterscr=–;nsP2 NS23 pep=5.8µM;Papain cs=–;nsP2pro confirm=–;HCV NS3 4A cs=–
NCc1ccc(Oc2ccccc2)cc1	–
O=C1c2ccccc2C(=O)c2oc(-c3ccccc3)nc21	8.8µM	nsP2 cell sec=–;NSP2 full ctr=?;Furin counterscr=–;nsP2 NS23 pep=–;Papain cs=–;nsP2pro confirm=–;HCV NS3 4A cs=–
Cc1cc(C)nc(NC(=S)N2CCN(c3ccc(Cl)c(Cl)c3)CC2)c1	–
CC(C)=C1C/C=C(\C)CC/C=C(\C)CC1=O	–
CCc1nc2ccc(C(=O)N3CCN(c4cccc(OC)c4)CC3)cc2nc1CC	–
Cc1c(C(=O)Nc2ccc(N3CCC(N4CCOCC4)CC3)c(C#N)c2)cnn1-c1ccc(Cl)cc1	–
CC(=O)OC1C(O)CC(O[C@@H]2O[C@H](CO)[C@@H](O)[C@H](O)[C@H]2O)C2CCC3C(=O)OC(c4ccoc4)CC3(C)C21 (stereo partly drawn)	?	nsP2 cell sec=–;NSP2 full ctr=–;Furin counterscr=–;nsP2 NS23 pep=–;Papain cs=–;nsP2pro confirm=–;HCV NS3 4A cs=–
C[C@@H]1[C@H](c2c(F)ccc(F)c2F)C[C@H](NC(=O)c2cnc3c(c2)C[C@@]2(C3)C(=O)Nc3ncccc32)C(=O)N1CC(F)(F)F	–
COC(=O)c1ccc(O)c2ncc(N(C)C)cc12	–
c1csc(CNc2ccc(N3CCCCC3)cc2)c1	–
O=C(c1cc(-c2ccc(Cl)cc2)on1)N(Cc1ccc(F)cc1)Cc1ccco1	–
CN(C)c1cc(CNCC(C)(C)C)c(O)c2c1C[C@H]1C[C@H]3[C@H](N(C)C)C(=O)C(C(N)=O)=C(O)[C@@]3(O)C(=O)C1=C2O	–
Cc1nc(CCNc2ncnc3ccc(-c4ccc5c(c4)OCO5)cc23)cs1	–
CCCn1cc2c(nc(NC(=O)Nc3ccc(OC)cc3)n3nc(-c4ccco4)nc23)n1	–
CC(C)(C)c1ccc(CNC(=S)NCc2ccc(NS(C)(=O)=O)c(F)c2)cc1	–
CC1=C(C(=O)O)N2C(=O)[C@@H](NC(=O)[C@H](N)c3ccc(O)cc3)[C@H]2SC1	–
Cc1nn(-c2ccccn2)c(C)c1[C@@H]1C=C[C@@H](NC(=O)NC(C)C)C1	10µM	nsP2 cell sec=?;NSP2 full ctr=19µM;Furin counterscr=–;nsP2 NS23 pep=?;Papain cs=–;nsP2pro confirm=13µM;HCV NS3 4A cs=13µM
CC(C)(C)OC(=O)N1CCN(c2ccc(NCc3ccc(-c4ccc(C#N)cc4)o3)nc2)CC1	–
CC(=O)N1CCc2[nH]cnc2C12CCN(C(=O)CCn1nnnc1C)CC2	–
SMILES	nsP2pro inh	others
Cc1ccc([N+](=O)[O-])[c]2c1[O][Hg]2	1.6µM	nsP2 cell sec=1.4µM;NSP2 full ctr=?;Furin counterscr=1.3µM;nsP2 NS23 pep=5.8µM;Papain cs=–;nsP2pro confirm=0.71µM;HCV NS3 4A cs=0.26µM
O=C(NC1CCCCC1)N1Cc2[nH]cnc2C[C@H]1c1nc(-c2ccccc2)no1	–
CCN(C)C(C)C(O)c1ccccc1 (stereo not drawn)	–
CN1CCc2cc(Nc3ncc(C4CC4)c(NCCCNC(=O)C4CCC4)n3)ccc2C1	–
CCC(=C(c1ccc(OCCN2CCCC2)cc1)c1ccc(OCCN2CCCC2)cc1)c1ccccc1	–
O=S(=O)(Nc1nccs1)c1ccc(NCc2cccc(F)c2O)cc1	–
C#CC(=O)N(c1ccc(OC)cc1OC)C(C(=O)NCC(=O)OCC)c1cccs1 (stereo not drawn)	0.62µM	nsP2 cell sec=–;NSP2 full ctr=1.3µM;Furin counterscr=–;nsP2 NS23 pep=2.9µM;Papain cs=–;nsP2pro confirm=0.8µM;HCV NS3 4A cs=–
CCC=CCC=CCC=CCCCCCCCC(=O)O	–
O=[N+]([O-])c1cc(Cl)ccc1S(=O)(=O)N1CCN(Cc2ccccc2)CC1	–
CNC(=O)c1cc(C)nc2onc(C3CCN(C(=O)NC4CCCC4)C3)c12 (stereo not drawn)	–
COC(=O)c1ccc(NCC2=CC(C)(C)COc3ccc(OC)cc32)cc1	–
Cc1c[nH]c2ncnc(N3CCC(CN)(C(=O)Nc4cccc(OC(=O)N(C)C)c4)CC3)c12	–
O=C(Nc1ccc(N2CCC(N3CCCCC3)CC2)c(C(=O)O)c1)c1ccccc1	10.7µM	nsP2 cell sec=–;NSP2 full ctr=2.91µM;Furin counterscr=?;nsP2 NS23 pep=9.19µM;Papain cs=–;nsP2pro confirm=6.34µM;HCV NS3 4A cs=1.83µM
Cc1ccc(C)c(N2CCN(c3ccc(NC(=O)c4cccs4)cc3C(=O)O)CC2)c1	5.62µM	nsP2 cell sec=–;NSP2 full ctr=?;Furin counterscr=–;nsP2 NS23 pep=16.3µM;Papain cs=–;nsP2pro confirm=7.98µM;HCV NS3 4A cs=4.11µM
COc1cc2c(cc1OC)[C@H]1C[C@@H](OC(=O)[C@@H](N)C(C)C)[C@H](CC(C)C)CN1CC2	–
COc1ccccc1NC(=O)C1=C(C)Nc2nc(-c3ccco3)nn2C1c1ccccc1F (stereo not drawn)	?	nsP2 cell sec=–
Cc1cc(C)nc(NC(=S)N2CCN(c3ccc4nsnc4c3)CC2)c1	3.2µM	nsP2 cell sec=16µM;NSP2 full ctr=7.3µM;Furin counterscr=–;nsP2 NS23 pep=12µM;Papain cs=–;nsP2pro confirm=9µM;HCV NS3 4A cs=?
CCN(CC)C(=S)SSC(=S)N(CC)CC	2.48µM!	nsP2 cell sec=12.6µM;NSP2 full ctr=14.6µM;Furin counterscr=–;nsP2 NS23 pep=9.19µM;Papain cs=?;nsP2pro confirm=1.79µM;HCV NS3 4A cs=?
CC1=CC2=C(C)C(=O)[C@](C)(O)[C@H](O)C2=CO1	?	nsP2 cell sec=–;NSP2 full ctr=–;Furin counterscr=–;nsP2 NS23 pep=–;Papain cs=–;nsP2pro confirm=–;HCV NS3 4A cs=–
O=C(Nc1ccc(Cl)nc1)c1ccc2ccnn2c1	–
CCN(CC)CCNc1ccc(CO)c2sc3ccccc3c(=O)c12	?	nsP2 cell sec=?;NSP2 full ctr=–;Furin counterscr=–;nsP2 NS23 pep=?;Papain cs=–;nsP2pro confirm=–;HCV NS3 4A cs=–
C#CCN(Cc1nc(-c2ccccc2OCC)oc1C)C1CCCCC1	–
O=C(Nc1ccc(Cl)c(C(F)(F)F)c1)Nc1cccc(-c2ccncc2)n1	–
COc1ccccc1OCCN1C(=O)C2(CCOCC2)CC1c1nnnn1C(C)(C)C (stereo not drawn)	–
COC(=O)[C@H](OC(C)=O)[C@H]1C(C)(C)C(=O)[C@H]2CC3=C4CC(=O)O[C@@H](c5ccoc5)[C@]4(C)CCC3[C@@]1(C)C2=O (stereo partly drawn)	–
SMILES	nsP2pro inh	others
O=C(N[C@H](CO)[C@H](O)c1ccc([N+](=O)[O-])cc1)C(Cl)Cl	–
COc1cccc(NC(=S)N2CCN(c3cccc(Cl)c3Cl)CC2)n1	–
CC1(C)[C@@H](O)CC[C@]2(C)[C@H]3CC=C4[C@@H]5C[C@](C)(C(=O)O)CC[C@]5(C)CC[C@@]4(C)[C@]3(C)CC[C@@H]12	–
CC(C)Nc1cccnc1N1CCN(C(=O)c2cc3cc(NS(C)(=O)=O)ccc3[nH]2)CC1	1.8µM!	nsP2 cell sec=–;NSP2 full ctr=?;Furin counterscr=–;nsP2 NS23 pep=?;Papain cs=–;nsP2pro confirm=?;HCV NS3 4A cs=–
CCS(=O)(=O)c1ncc(Cl)c(C(=O)Nc2ccccc2)n1	–
O=C(O)c1ccc(OCCCOc2ccc(C(=O)O)cc2)cc1	–
O=C(C1CCC1)N1CCC[C@H]1c1nc(-c2ccc(F)cc2)n[nH]1	–
